Test results taken from PubChem BioAssay.
Calls of active or inactive are those of the source. Unless noted, how the calls were made is not given here.

Key:
[1] = anti-His antibody binders, primary screen, artefact control for SMM control protein annotation, biochemical, small-molecule microarray, 635 nm fluorescence (AID 1128); conditions: anti-His Alexa647 antibody binding, higher = more signal;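 further: score merges feature fluorescence with signal-to-noise for each printed compound spot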
[2] = tested on: Human papillomavirus type 1a E7 protein (residues 1-88); assay: HPV1a E7 small-molecule binders, primary screen, biochemical, small-molecule microarray, residues 1-88, 635 nm (AID 1129); conditions: small-molecule microarray binding, fluorescence 635 nm; higher = more signal
[3] = biological target: Focal adhesion kinase 1 (Homo sapiens) (UniProt Q05397); assay: small-molecule microarray binders of FAK, primary screen, biochemical, 635/667 nm fluorescence, BSA, DTT (AID 1130); conditions: PTK2 binding, 635 nm fluorescence, higher = more signal;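 further: composite of spot emission at 667 nm and signal to noise over triplicate slides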
[4] = tested on: Fibrinogen (Alexa647-labelled); assay: fibrinogen binders on compound microarrays, profiling panel, artefact control for SMM control-protein annotation, biochemical, small-molecule microarray, 635/667 nm fluorescence (AID 1131); conditions: fibrinogen-A647 binding fluorescence, higher = more signal;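 further: z-score merges 667 nm fluorescence with per-spot signal-to-noise over triplicate slides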
[5] = biological target: Follistatin (Homo sapiens) (UniProt P19883); assay: follistatin binders on small-molecule microarrays, primary screen, biochemical, small-molecule microarray, 635/667 nm fluorescence (AID 1132); conditions: FST binding, 635 nm fluorescence, higher = more signal
[6] = biological target: Fibroblast growth factor 2 (Homo sapiens) (UniProt P09038); assay: FGF2 binders on small-molecule microarrays, primary screen, biochemical, small-molecule microarray, 635/667 nm fluorescence (AID 1133); conditions: small-molecule microarray binding, FGF2, fluorescence 635/667; higher = more signal
[7] = mitochondrial membrane potential change in A549 cells, profiling panel, cell-based, JC-1 fluorescence, basal, 24 h, 100 nL (AID 1138); conditions: higher = more signal;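 further: A549 lung adenocarcinoma cells under basal conditions with no added stimulus; test concentration not given here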
Lefty1 = Lefty1 binders on small-molecule microarrays, primary screen, biochemical, small-molecule microarray, 635/667 nm fluorescence (AID 1139); conditions: small-molecule microarray binding, fluorescence 635/667; higher = more signal
[8] = tested on: wheat germ agglutinin (Triticum aestivum), Alexa647-labelled; assay: wheat germ agglutinin binders on compound microarrays, profiling panel, artefact control for SMM control-protein annotation, biochemical, small-molecule microarray, 635/667 nm fluorescence (AID 1140); conditions: WGA-A647 binding, 635 nm fluorescence, higher = more signal;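 further: score merges 667 nm feature emission with signal to noise over triplicate slides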
[9] = biological target: Luciferin 4-monooxygenase (Photinus pyralis) (UniProt P08659); assay: firefly luciferase enzyme inhibitors, primary screen, biochemical, luminescence, purified enzyme, 2006 set (AID 1141); conditions: SteadyGlo luminescence, 30 min, higher = more signal, called active from +8 up or from −8 down;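 further: cell-free assay with purified firefly luciferase at 100 ng per well in PBS; test concentration not given here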
[10] = tested on: Wnt5a (protein binding on small-molecule microarray); assay: Wnt5a binders on small-molecule microarray, primary screen, biophysical, 635/667 nm fluorescence (AID 1142); conditions: 635 nm fluorescence, higher = more signal;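 further: fluorescence read at 667 nm with signal to noise per printed feature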
[11] = cell viability in Huh7 cells, primary screen, cytotoxicity control for HCV replication inhibitor project, CellTiter-Glo luminescence, basal, 48 h (AID 1143); conditions: Huh7 HCV replicon, higher = more signal, called active from +8 up or from −8 down;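 further: Huh7 hepatoma cells carrying a hepatitis C replication reporter with no stimulus; test concentration not given here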
[12] = P. aeruginosa biofilm formation inhibitors, primary screen, PAO1 strain, BacTiter-Glo luminescence, LB-PBS (AID 1144); conditions: 12 h, higher = more signal
[13] = CREB reporter modulators without forskolin, primary screen, cell-based, PC12, CRE-LacZ reporter, unstimulated (AID 1145); conditions: no forskolin, luminescence, 4.5 h, higher = more signal, called active from +8 up or from −8 down
[14] = CREB reporter modulators under forskolin, primary screen, cell-based, PC12, CRE-LacZ reporter, forskolin-stimulated (AID 1146); conditions: luminescence, 4.5 h, higher = more signal, called active from +8 up or from −8 down;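 further: PC12 cells with 6xCRE LacZ reporter stimulated by forskolin 10 µM; beta-galactosidase reporter signal reflecting CREB driven transcription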
[15] = biological target: Streptavidin (Streptomyces avidinii) (UniProt P22629); assay: streptavidin binders on small-molecule microarray, primary screen, artefact control for SMM compound annotation, biophysical, 635/667 nm fluorescence (AID 1147); conditions: streptavidin binding, higher = more signal;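 further: signal reflects streptavidin binding to arrayed compounds as a control protein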
[16] = small-molecule binders of probe aInhba, primary screen, biochemical, small-molecule microarray, 635/667 nm fluorescence (AID 1148); conditions: higher = more signal;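 further: score merges 667nm spot fluorescence with signal-to-noise for antibody binding to printed compounds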
Torsin-1A (Homo sapiens) [17] = biological target: Torsin-1A (Homo sapiens) (UniProt O14656); assay: torsin A binders from cell lysate, primary screen, small-molecule microarray, wild-type, 635/667 nm (AID 1149); conditions: COS7 hTOR1A-WT lysate, 635 nm fluorescence, higher = more signal
Torsin-1A (Homo sapiens) [18] = biological target: Torsin-1A (Homo sapiens) (UniProt O14656); assay: small-molecule binders of mutant TOR1A in lysate, primary screen, cell lysate, small-molecule microarray, COS7 lysate, 635/667 nm fluorescence (AID 1150); conditions: COS7 hTOR1A mutant lysate, 635 nm fluorescence, higher = more signal;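 further: score pools 667 nm emission and signal to noise measuring lysate protein binding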
[19] = tested on: Sonic hedgehog protein (Shh); assay: small-molecule binders of Shh protein, primary screen, biochemical, small-molecule microarray, 635/667 nm fluorescence (AID 1151); conditions: small-molecule microarray binding, 635 nm fluorescence; higher = more signal;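 further: Shh protein binding to compounds spotted on small-molecule microarray slides; score combines spot fluorescence intensity with signal-to-noise across triplicate slides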

Chain of Follistatin (Homo sapiens) (P19883 whole entry, looked up): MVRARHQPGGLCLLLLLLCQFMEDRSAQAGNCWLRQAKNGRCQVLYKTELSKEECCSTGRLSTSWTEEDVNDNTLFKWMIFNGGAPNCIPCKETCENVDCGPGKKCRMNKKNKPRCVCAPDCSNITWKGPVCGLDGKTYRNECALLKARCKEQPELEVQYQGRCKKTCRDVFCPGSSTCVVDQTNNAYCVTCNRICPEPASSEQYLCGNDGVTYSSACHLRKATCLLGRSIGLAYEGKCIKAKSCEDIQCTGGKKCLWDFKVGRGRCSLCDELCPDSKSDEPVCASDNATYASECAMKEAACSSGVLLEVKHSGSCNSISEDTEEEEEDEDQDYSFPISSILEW
Chain of Fibroblast growth factor 2 (Homo sapiens) (P09038 whole entry, looked up): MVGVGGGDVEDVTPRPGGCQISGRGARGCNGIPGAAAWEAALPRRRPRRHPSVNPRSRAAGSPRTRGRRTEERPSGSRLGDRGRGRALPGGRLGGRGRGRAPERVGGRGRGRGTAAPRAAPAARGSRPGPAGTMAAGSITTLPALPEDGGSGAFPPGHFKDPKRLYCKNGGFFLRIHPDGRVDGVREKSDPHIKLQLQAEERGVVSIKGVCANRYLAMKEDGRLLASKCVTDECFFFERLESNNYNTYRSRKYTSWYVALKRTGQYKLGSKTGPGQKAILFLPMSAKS
Chain of Luciferin 4-monooxygenase (Photinus pyralis) (P08659 whole entry, looked up): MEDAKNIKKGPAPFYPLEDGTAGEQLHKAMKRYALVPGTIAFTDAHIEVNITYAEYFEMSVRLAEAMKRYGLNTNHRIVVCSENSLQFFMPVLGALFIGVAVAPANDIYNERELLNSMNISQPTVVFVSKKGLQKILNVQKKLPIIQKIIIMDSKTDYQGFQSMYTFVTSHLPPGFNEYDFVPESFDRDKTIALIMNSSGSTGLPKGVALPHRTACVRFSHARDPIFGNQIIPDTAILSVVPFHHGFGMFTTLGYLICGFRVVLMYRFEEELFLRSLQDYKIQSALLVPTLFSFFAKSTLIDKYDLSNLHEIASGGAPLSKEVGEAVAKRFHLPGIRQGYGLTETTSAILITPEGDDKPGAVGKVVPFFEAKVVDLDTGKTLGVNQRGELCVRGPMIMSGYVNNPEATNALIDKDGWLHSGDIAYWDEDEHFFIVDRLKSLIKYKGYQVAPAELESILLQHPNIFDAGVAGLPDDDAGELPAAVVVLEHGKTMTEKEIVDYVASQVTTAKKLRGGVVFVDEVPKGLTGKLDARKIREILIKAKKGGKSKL
Chain of Focal adhesion kinase 1 (Homo sapiens) (Q05397 whole entry, looked up): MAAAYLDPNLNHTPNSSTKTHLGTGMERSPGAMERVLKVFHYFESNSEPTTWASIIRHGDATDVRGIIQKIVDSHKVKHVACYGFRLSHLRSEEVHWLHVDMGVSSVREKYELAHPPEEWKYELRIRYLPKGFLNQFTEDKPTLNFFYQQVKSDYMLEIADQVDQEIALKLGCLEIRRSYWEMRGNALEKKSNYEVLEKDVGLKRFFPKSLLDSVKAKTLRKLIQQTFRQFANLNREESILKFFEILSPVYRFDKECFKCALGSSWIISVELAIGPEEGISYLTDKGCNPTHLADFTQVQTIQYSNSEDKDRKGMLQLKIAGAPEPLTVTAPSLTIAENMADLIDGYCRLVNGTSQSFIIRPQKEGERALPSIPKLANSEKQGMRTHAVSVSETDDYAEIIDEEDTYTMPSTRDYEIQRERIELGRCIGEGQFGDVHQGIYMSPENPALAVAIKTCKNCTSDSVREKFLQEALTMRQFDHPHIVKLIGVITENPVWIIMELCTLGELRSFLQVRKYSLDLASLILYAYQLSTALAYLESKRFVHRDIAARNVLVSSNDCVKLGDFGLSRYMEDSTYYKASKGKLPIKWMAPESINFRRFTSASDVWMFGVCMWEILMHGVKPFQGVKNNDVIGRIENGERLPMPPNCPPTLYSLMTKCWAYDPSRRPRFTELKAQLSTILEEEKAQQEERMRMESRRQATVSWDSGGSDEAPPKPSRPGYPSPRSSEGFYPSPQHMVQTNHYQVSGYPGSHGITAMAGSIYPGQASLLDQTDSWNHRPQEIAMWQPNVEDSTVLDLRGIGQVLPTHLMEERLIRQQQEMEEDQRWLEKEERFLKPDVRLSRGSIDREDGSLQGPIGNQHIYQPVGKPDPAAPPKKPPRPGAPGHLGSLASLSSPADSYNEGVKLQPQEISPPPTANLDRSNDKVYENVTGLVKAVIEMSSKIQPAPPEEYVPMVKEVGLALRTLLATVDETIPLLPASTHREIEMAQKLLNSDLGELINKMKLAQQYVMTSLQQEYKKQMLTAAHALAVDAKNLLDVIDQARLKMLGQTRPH
Chain of Torsin-1A (Homo sapiens) (O14656 whole entry, looked up): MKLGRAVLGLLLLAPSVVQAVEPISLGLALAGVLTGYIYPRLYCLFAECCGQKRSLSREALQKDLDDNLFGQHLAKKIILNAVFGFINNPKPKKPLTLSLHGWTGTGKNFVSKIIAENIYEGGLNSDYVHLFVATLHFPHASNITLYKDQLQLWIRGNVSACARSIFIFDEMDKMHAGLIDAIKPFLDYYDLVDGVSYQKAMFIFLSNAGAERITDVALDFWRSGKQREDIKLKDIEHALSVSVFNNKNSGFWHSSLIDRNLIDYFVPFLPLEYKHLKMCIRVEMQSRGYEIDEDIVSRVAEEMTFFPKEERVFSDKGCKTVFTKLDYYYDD
Chain of Streptavidin (Streptomyces avidinii) (P22629 whole entry, looked up): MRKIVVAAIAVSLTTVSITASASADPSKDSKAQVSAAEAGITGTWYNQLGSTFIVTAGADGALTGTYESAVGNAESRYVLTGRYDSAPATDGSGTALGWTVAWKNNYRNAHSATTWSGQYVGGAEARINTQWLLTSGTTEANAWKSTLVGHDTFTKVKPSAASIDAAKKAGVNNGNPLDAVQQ

SMILES | composite z-score [1] | composite z-score [2] | composite z-score [3] | composite z-score [4] | composite z-score [5] | composite z-score [6] | z-score [7] | composite z-score (Lefty1) | composite z-score [8] | z-score [9] | composite z-score [10] | z-score [11] | z-score [12] | z-score [13] | z-score [14] | composite z-score [15] | composite z-score [16] | composite z-score (Torsin-1A (Homo sapiens) [17]) | composite z-score (Torsin-1A (Homo sapiens) [18]) | composite z-score [19]
CC(C)c1ccc(NN2C(C(O)c3ccco3)C=CC3C(=O)N(c4ccccc4)C(=O)C32)cc1 (stereo not given) | 1.26 | 1.22 | 1.14 | 0.995 | 1.26 | 0.0324 | 0.222 | 0.634 | 1.32 | -1.29 (inactive) | 0.445 | -0.604 (inactive) | -0.688 (inactive) | 0.622 (inactive) | -0.554 (inactive) | 1.47 | 0.271 | 0.185 | 0.445 | 0.794
NC(=O)NCC#Cc1ccc2c(c1)[C@]1(C(=O)N2)[C@H](C(=O)O)[C@H]2C(=O)O[C@H](c3ccccc3)[C@H](c3ccccc3)N2[C@@H]1c1ccccc1OCCO | 1.18 | 0.866 | 0.129 | 0.809 | 1.03 | 0.836 | 0.246 | 1.2 | 1.16 | -4.72 (inactive) | 0.697 | -1.95 (inactive) | -1.26 (inactive) | 0.0384 (inactive) | 0.143 (inactive) | 1.1 | 0.374 | 0.712 | 0.651 | 1.41
C[C@]1(C(=O)NCCN2CCOCC2)c2ccccc2C(=O)N(Cc2ccc(OC(F)(F)F)cc2)[C@H]1c1ccc(CO)cc1 | 2.24 | 0.634 | -0.108 | 0.915 | 0.536 | -0.38 | 1.68 | -0.355 | 0.55 | -0.0852 (inactive) | -0.333 | -0.653 (inactive) | -0.67 (inactive) | -0.412 (inactive) | -0.51 (inactive) | -0.152 | -0.101 | 0.816 | 0.853 | -0.704
COc1cc2c(cc1OC)CN(C(=O)[C@H]1[C@@H]3C(=O)O[C@@H](c4ccccc4)[C@@H](c4ccccc4)N3[C@@H](c3ccc(OCCO)cc3)[C@]13C(=O)Nc1ccc(C#CC4(O)CCCCCC4)cc13)CC2 | 1.91 | 1.21 | -0.109 | 0.819 | 1.46 | 1.38 | -1.42 | 1.35 | 1.18 | -1.15 (inactive) | 0.928 | -0.425 (inactive) | -1.33 (inactive) | -0.438 (inactive) | 0.195 (inactive) | 1.54 | 1.23 | 0.765 | 1.85 | 1.96
CCCC=C(CCC)[C@@H](NP(=O)(c1ccccc1)c1ccccc1)c1ccc(C(F)(F)F)cc1 | 0.74 | 0.811 | 0.666 | 0.47 | -0.683 | -0.265 | 0.365 | 0.57 | 0.255 | 2.55 (inactive) | 0.71 | -0.407 (inactive) | 0.592 (inactive) | 0.0041 (inactive) | 0.0568 (inactive) | 0.0838 | -0.0833 | 0.316 | 0.0932 | -0.395
O=C1O[C@@H](c2ccccc2)[C@@H](c2ccccc2)N2[C@@H](c3ccc(O)cc3)[C@]3(C(=O)Nc4ccc(C#CCCO)cc43)[C@@H](C(=O)NC[C@H](O)c3ccccc3)[C@H]12 | 0.206 | -0.386 | -0.141 | -1.38 | -0.162 | -1.11 | -1.57 | 0.0328 | 1.12 | 0.411 (inactive) | -0.738 | 0.058 (inactive) | 0.142 (inactive) | -1.15 (inactive) | -0.869 (inactive) | -0.791 | -0.128 | -0.664 | 0.229 | 0.304
CN1C(=O)[C@@]2(CCS(=O)(=O)c3ccccc3)N=C(c3ccc(OCCCO)cc3)O[C@H]2c2ccccc21 | 3.54 | 1.26 | 0.582 | 0.974 | 1.29 | 0.394 | 1.15 | 0.358 | 1.01 | -0.899 (inactive) | 0.388 | -4.49 (inactive) | -0.413 (inactive) | 0.0918 (inactive) | -0.196 (inactive) | 1.8 | -0.0384 | 1.55 | 0.397 | 0.203
O=C1O[C@@H](c2ccccc2)[C@@H](c2ccccc2)N2[C@@H](c3ccc(O)cc3)[C@]3(C(=O)Nc4ccc(C#CCCO)cc43)[C@@H](C(=O)Nc3nc4ccccc4s3)[C@H]12 | 0.709 | 1.23 | 0.31 | 0.682 | 1.25 | 1.01 | -2.38 | 0.531 | 0.552 | -0.155 (inactive) | 0.106 | -0.486 (inactive) | 0.422 (inactive) | -0.195 (inactive) | 1.93 (inactive) | 0.103 | 0.0471 | -0.363 | 0.897 | 0.756
COc1ccc(C#Cc2ccc3c(c2)[C@]2(C(=O)N3)[C@H](C(=O)N3CCc4cc(OC)c(OC)cc4C3)[C@H]3C(=O)O[C@H](c4ccccc4)[C@H](c4ccccc4)N3[C@@H]2c2ccc(O)cc2)cc1 | 1.5 | 1.2 | 0.735 | 0.924 | 0.896 | 0.465 | -1.47 | 0.374 | 0.0376 | -0.716 (inactive) | 0.219 | -0.59 (inactive) | -1.01 (inactive) | -0.141 (inactive) | -1.02 (inactive) | 1.04 | -0.121 | 1.03 | 0.199 | 0.466
NCCCCCCNC(=O)[C@@H]1C[C@@H]2C(=O)N3CCC[C@H]3C(=O)N2[C@@H]1c1ccc(O)cc1 | 0.508 | 1.18 | 0.439 | 0.578 | 1.41 | 1.29 | 0.37 | 1.25 | 0.636 | -0.284 (inactive) | 0.236 | -0.118 (inactive) | -0.515 (inactive) | 0.826 (inactive) | -0.615 (inactive) | 1.01 | -0.323 | 0.592 | 0.513 | 2
